SW480 rerep = A quantitative high throughput screen for small molecules that induce DNA re-replication in SW480 colon adenocarcinoma cells. 1.8% of 340,000 active. Potency, µM (top dose mostly 46.1 µM), for inactives: top-dose re-replication activation, usual class: activators. AID 624297, 2012. SW480 DNA re-replication, Hoechst DNA content imaging, 48 h; also: potency is read from the fitted curve at half-maximal effect; % of control where 0% means no effect; nearly all actives have a fitted effect of over 55% in size
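Readout is total intensity of Hoechst-stained nuclei, excited at 405 nm and collected at 500-530 nm. Compound treatment lasted 48 hr at 37 C in 5% CO2 before staining.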
D3 ag = qHTS of D3 Dopamine Receptor Agonist: qHTS. D(3) dopamine receptor (Homo sapiens), P35462. D3R DiscoveRx beta-arrestin cells, luminescence, 90 min. max activation, %. 0.58% of 410,000 active; in the data active = max activation above about 30%; also: 0% is about no effect
Target sequence (P35462 whole entry, looked up): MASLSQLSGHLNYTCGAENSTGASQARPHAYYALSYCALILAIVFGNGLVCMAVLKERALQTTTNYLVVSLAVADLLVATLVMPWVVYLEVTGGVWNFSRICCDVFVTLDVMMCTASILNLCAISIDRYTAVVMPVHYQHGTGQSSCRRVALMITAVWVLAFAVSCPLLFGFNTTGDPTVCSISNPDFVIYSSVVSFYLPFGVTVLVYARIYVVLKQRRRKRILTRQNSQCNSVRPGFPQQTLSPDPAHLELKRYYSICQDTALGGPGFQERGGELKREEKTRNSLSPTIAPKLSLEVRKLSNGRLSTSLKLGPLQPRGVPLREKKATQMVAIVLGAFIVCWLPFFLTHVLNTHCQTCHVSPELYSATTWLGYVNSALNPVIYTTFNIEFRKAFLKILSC
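Cells at 1500/well, incubated overnight, then treated with pinned compounds (dopamine as control) for 90 min at 37 degrees C. DiscoveRx reagent added for 30 - 60 minutes at room temperature; luminescence read.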
DRD3 antagonist = qHTS of D3 Dopamine Receptor Antagonist: qHTS; max response, negative = inhibition, %; D3R cells, DiscoveRx beta-arrestin luminescence, antagonist mode; hits give low values; 2.5% of 360,000 active; in the data active = max response below about -50%; inconclusive = no clear call, values can overlap the other calls; also: % is scaled to controls: 0 for no effect and ±100 for the full control effect
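Cells plated overnight at 1500 cells/well, then exposed to library compounds with dopamine controls for 90 minutes at 37 degrees C. DiscoveRx reagent added for 30–60 minutes at room temperature; luminescence read, quantitative HTS format.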
KB-V1 cytotox = qHTS assay for MDR1-selective chemotherapeutics: Primary screen using the drug-selected MDR subline cells KB-V1 | KB-V1 MDR cells viability, CellTiter-Glo, 72 h | Potency, µM (highest dose often 46.1 µM), hits mostly cytotoxic | 3.4% of 400,000 active; also: potency is read from the fitted curve at half-maximal effect; % is scaled to controls: 0 for no effect and ±100 for the full control effect; nearly all actives have a fitted effect of over 60% in size
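Luminescent ATP read-out (CellTiter-Glo, 10 min) measures survival of drug-selected KB-V1 MDR cells after 72 h, 37 degrees C compound exposure. Medium: phenol-red-free DMEM, 10% FBS. Values from fitted concentration-response curves.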
MCF10A rerep = A quantitative high throughput screen for small molecules that induce DNA re-replication in MCF 10a normal breast cells. MCF 10A DNA re-replication, Hoechst nuclear intensity, 48 h. Potency, µM (highest dose often 46.1 µM), without a hit: at the highest dose activity, positive = re-replication, actives largely listed as activators. 2.9% of 350,000 active. AID 624296, 2012; also: potency is read from the fitted curve at half-maximal effect; % of control where 0% means no effect; nearly all actives have a fitted effect of over 50% in size
KB-3-1 tox = qHTS assay for MDR1-selective chemotherapeutics: Primary screen using the parental adenocarcinoma cell KB-3-1; KB-3-1 viability, CellTiter-Glo ATP luminescence, 72 h; Potency, µM (doses to about 46.1 µM), hits mostly cytotoxic; 1.4% of 400,000 active; AID 1347075, 2019; also: potency is read from the fitted curve at half-maximal effect; % is scaled to controls: 0 for no effect and ±100 for the full control effect; nearly all actives have a fitted effect of over 60% in size
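Cytotoxicity in the drug-sensitive parental line KB-3-1 was scored as loss of CellTiter-Glo luminescence following 72 h incubation with compound. Values come from curve fitting of normalized concentration-response data.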
Numbers without * were called inactive; i = inactive; ? = inconclusive; . = no result given; ! = repeats disagree; [ ] = remark or other dose. In the library only some 8.9% were active in any assay of this set; here they are far more common. Unless noted, calls follow the shape of the dose curve; as a rule, active = well fitted curve in the direction sought with a large enough effect; inconclusive = small, poorly fitted or top-dose-only effect, or another doubt; inactive = no such curve, though single readings can be large; an effect the other way counts as inactive or inconclusive.

SMILES | SW480 rerep | D3 ag | DRD3 antagonist | KB-V1 cytotox | MCF10A rerep | KB-3-1 tox
CN(C)c1cccc(F)c1C(=O)NC(=O)Nc1ccc(Cl)cc1 | ? | -24.2 | -16.8 | 1.84µM* | 10.3µM* | 3.66µM*
CCOC(=O)c1cnc2ccc(C(=O)OC)cc2c1Nc1ccc2c(c1)OCCO2 | -2.4% | 7.7 | 17.0 | ? | 7.4% | i
CCOC(=O)COc1cc(N2C(=O)CSCC2=O)c(Cl)cc1Cl | -1.0% | -4.4 | 15.5 | i | -7.1% | i
C=CCn1c(SCc2c(C)noc2C)nc2sc3c(c2c1=O)CCCCC3 | 13.4% | -6.1 | ? | ? | ? | i
Cc1nn2c(C(F)(F)F)cc(-c3ccc(OC(C)C)cc3)nc2c1C#N | . | 5.5 | . | i | . | i
Cc1ccc(C)c(CSc2nnc(-c3cccs3)n2Cc2ccco2)c1 | ? | 5.4 | ? | 18.4µM* | 20.6µM* | i
O=c1c2cc(F)ccc2[nH]c(=S)n1Cc1ccc(F)cc1 | -5.6% | -5.0 | 3.4 | i | ? | i
Cc1cccc(C)c1NC(=O)CN1CCCCCC1 | -4.4% | -17.7 | . | . | 1.3% | .
COC(=O)CSc1nc(N2CCOCC2)c2c(c1C#N)CC(C)(C)N(C)C2 | 2.0% | 3.1 | -53.2* | i | 3.2% | i
N#Cc1cc2c(=O)n3ccccc3nc2n(CCCN2CCOCC2)c1=O | ? | 1.5 | 16.6 | i | 23.1µM* | i
COc1cccc(N2CCN(c3ncnc4c3nc3n4CCCCC3)CC2)c1 | . | 12.2 | . | ? | . | 16.4µM*
O=C1CCCc2c1cc(C(=O)NCc1ccco1)c(=O)n2-c1ccc(Cl)cc1 | -7.5% | 2.3 | -6.4 | 16.4µM* | 0.8% | ?
COC(=O)c1c(NC(=O)CN2CCN(Cc3ccc4c(c3)OCO4)CC2)sc(C)c1C | ? | -7.3 | -23.5 | ? | ? | ?
Cc1ccc(-c2nc(Nc3ccc(N4CCOCC4)cc3)c3ccccc3n2)cc1 | -14.0% | 14.2 | 23.6 | i | ? | i
COc1ccc2cc(C3(C)NC(=O)N(CC(=O)NCCC4=CCCCC4)C3=O)ccc2c1 (configuration not stated) | 10.4% | -1.0 | 0.0 | 16.4µM* | 10.1% | i
CCCn1c(=O)c(C(=O)NCCc2ccc(OC)c(OC)c2)c(O)c2ccccc21 | -4.0% | 6.1 | 0.6 | i | 1.03µM* | i
OCCCNc1nc(-c2ccccc2)c2cc(Br)ccc2n1 | ? | 10.9 | -2.5 | ? | 4.61µM* | ?
Cn1c(=O)n(Cc2ccccc2)c(=O)c2c1nc1n2CCCN1CCc1ccccc1 | 4.1% | -0.3 | 16.8 | 2.31µM* | ? | i
COc1cc(/C=N/NC(=O)C2COc3ccccc3O2)ccc1O (configuration not stated) | -10.2% | -11.2 | -56.4* | i | 0.6% | i
COc1ccc2nc(NC(=O)CCc3cc(OC)c(OC)c(OC)c3)sc2c1 | 9.1% | 0.0 | 8.5 | 20.6µM* | 1.0% | i
COc1ccc(-c2nc3scc(CCNS(=O)(=O)c4ccc(F)cc4F)n3n2)cc1OC | . | -7.2 | . | . | . | .
O=C1CC(N2CCN(Cc3ccc4c(c3)OCO4)CC2)C(=O)N1c1cccc(Cl)c1 (configuration not stated) | -11.5% | -2.0 | -5.5 | i | ? | i
Cc1ccc(Cl)cc1NC(=O)NCc1cccnc1 | 18.4µM* | -7.9 | -13.8 | i | 0.2% | i
CCC1CCCCN1S(=O)(=O)c1cc2c3c(c1)CC(=O)N3CCC2 (configuration not stated) | . | -10.7 | . | i | . | i
CCCCNC(=O)C(CC)Sc1nc2sc(C(=O)OC)c(C)c2c(=O)n1N (configuration not stated) | ? | -6.2 | 2.8 | 4.61µM* | 5.1% | i
SMILES | SW480 rerep | D3 ag | DRD3 antagonist | KB-V1 cytotox | MCF10A rerep | KB-3-1 tox
CN(c1ccccc1)c1ncnc2c1cnn2C | . | -20.4 | . | . | . | .
CSc1ccc(CCNC(=O)c2cc3c(-c4ccccc4F)nn(C)c3s2)cc1 | . | 17.5 | . | i | . | i
N#C/C(C(=O)N1CCOCC1)=C1/SC(Cc2ccccc2)C(=O)N1c1ccccc1 (configuration not stated) | -2.9% | -3.9 | -50.7* | i | 0.0% | i
O=c1cc(N2CCCCC2)c(-c2ccccc2)nn1Cc1ccc(F)cc1 | -12.6% | -9.6 | -12.1 | i | ? | ?
Cc1nn2c(N3CCN(c4ccccn4)CC3)cc(C(C)C)nc2c1-c1ccccc1 | ? | 0.0 | -55.9* | ? | ? | i
Cc1ccccc1C(=O)Nc1ccccc1C(=O)NCc1ccccc1 | -2.5% | 1.1 | 16.1 | 20.6µM* | ? | i
CCOc1cc(C)c(Cl)cc1S(=O)(=O)NCc1ccc2c(c1)OCO2 | ? | 4.0 | ? | 13µM* | ? | ?
CN(Cc1ccccc1)c1nc2c(c(=O)n(C)c(=O)n2C)n1CCCc1ccccc1 | -1.9% | 0.2 | 7.0 | i | 25.9µM* | i
Cc1ccc(C(=O)Nc2ccc(Br)cc2)cc1S(=O)(=O)N1CCOCC1 | . | -13.4 | . | 4.11µM* | . | 10.3µM*
CC(=O)N1CCC2(CC1)CC(=O)c1cc(Cl)ccc1O2 | 2.31µM* | -30.3 | 5.1 | i | 1.4% | i
CCOc1ccc(C2C(=O)N(C3CCCCC3)CC(=O)N2CC2CCCO2)cc1OC (configuration not stated) | 1.1% | 3.0 | 15.3 | 18.4µM* | -1.6% | i
COc1ccccc1-c1cc(C(F)(F)F)nc(S(=O)(=O)CCCC(=O)Nc2ccccc2F)n1 | . | -23.9 | . | . | . | .
CCOc1ccc(-n2c(-c3ccc(Cl)cc3)c[n+]3c2SCC3)cc1 | 0.5% | 0.9 | 12.3 | i | ? | 16.4µM*
Cc1cc(N2C(=O)C(O)=C(C(=O)c3cc4ccccc4o3)C2c2cccc(Br)c2)no1 (configuration not stated) | -1.7% | 4.9 | 20.7 | ? | 18.4µM* | i
CCOC(=O)N1CCN(Cc2nc3cc(NC(=O)C(C)C)ccc3n2C)CC1 | -6.0% | 2.1 | 9.3 | i | 8.1% | i
Cc1ccc(C)c(-n2c(N)c(C#N)c3nc4ccccc4nc32)c1 | . | 4.6 | . | i | . | i

From PubChem BioAssay
